Results from PubChem BioAssay AID1578 (Sanford-Burnham Center for Chemical Genomics, 2009).
Out of some 290,000 compounds screened, about 3,000 (1%) were called active. No stated cut-off is given here; in the data, active means inhibition mostly above about 36% (no sharp cut-off); inactive means mostly below about 34%. The sample as a whole holds a higher share of actives than the screen did.

test: NOD1 signaling inhibitors, primary screen, cell-based, luminescence, uHTS (AID 1578); details: NOD1-driven NF-kB luciferase reporter cells, at 4 µM, stronger effect = higher value;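 further: HEK-293T reporter cells stimulated with the NOD1 agonist gamma-tri-DAP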

inhibition, active:
CC1CCCN(c2ncnc3c2cnn3-c2ccc(Cl)cc2)C1 (centres undefined) 73.3%
CCOC(=O)N1CCN(C(=O)CSCC(=O)Nc2nc(-c3ccc(-c4ccccc4)cc3)cs2)CC1 58.2%
CC1(C)CC(=O)C=C(NC2=CC3OC(c4ccccc4)OCC3OC2=O)C1 (centres undefined) 61.7%
CCOC(=O)c1sc(N(Cc2ccccc2)C(=O)CCl)nc1C 28.7%
OCCN1CCN(c2ncnc3ccc(Br)cc23)CC1 66.7%
CC(=O)Nc1ccccc1NC(=O)c1ccccc1-c1ccccc1 73%
COc1ccc(NC(=O)C(NC(=O)c2ccc(C)cc2)c2ccccc2)cc1 (centres undefined) 62.7%
O=S(=O)(CCSc1nc2ccccc2s1)c1nc2ccccc2s1 99%

inhibition, inactive:
CCN1CCN(Cc2ccc(NC(=O)c3ccc(C)c(NC(=O)c4cccc5[nH]ccc45)c3)cc2C(F)(F)F)CC1 -0.1%
CCN(CC)S(=O)(=O)c1ccc(OC)c(NC(=O)CC2CCCC2)c1 -26.7%
CC(C)C(NS(=O)(=O)c1cccc2nsnc12)C(=O)NC1CCCCC1 (centres undefined) -5.2%
CC(C)(C)c1ccc(C(=O)Nc2ccc(NC(=O)C(=O)O)cc2)o1 -19%
O=C(O)c1ccc(N/N=C/c2cccc(F)c2)cc1 -22.9%
O=C(NCCc1ccccc1)C(=O)NCC1OCCCN1S(=O)(=O)c1cccs1 (centres undefined) -40.9%
COc1ccc(C2NC(=O)NC3=C2C(=O)CCC3)cc1 (centres undefined) -30.7%
COc1ccc(-c2nc3c4c(ncn3n2)-c2ccccc2CC42CCCC2)cc1 -3.6%
O=C(NCC1CCCO1)c1ccc(/C=N/O)nc1 (centres undefined) -26.9%
COc1ccc(-c2cnc(N)nc2-c2ccc(OCc3ccccc3)cc2O)cc1 -0.9%
N#C/C(=C(/O)c1cccc(F)c1)c1nc2ccccc2s1 3.7%
COc1ccc2nc(NC(=O)C3CCCN(S(=O)(=O)c4cccc5nonc45)C3)sc2c1 (centres undefined) -1.6%
CN1C(=O)C(C)(C)c2cc(S(=O)(=O)N(C)Cc3ccccc3)ccc21 -4.1%
CCOC(=O)CCNC(=O)N1CCCC(Cc2ccccc2)(C(=O)OCC)C1 (centres undefined) -26.2%
O=C(Nc1ccccc1)Nc1cc(OCC(F)(F)F)cc(OCC(F)(F)F)c1 -5.2%
CCN(CC(=O)NCc1ccc(Cl)cc1)C(=O)/C=C/c1cccs1 -23.9%
CCOc1cc(/C=C2\COc3ccccc3C2=O)ccc1OCC(=O)N(C)C 30.7%
CCOc1ccc(NC(=O)CSc2nnc(N)s2)c([N+](=O)[O-])c1 -24.6%
O=[N+]([O-])c1ccc(Nc2ccccc2)c2nonc12 -7.4%
COC(=O)c1sc(=S)n(Cc2ccccc2)c1C 5%
Cc1ccc(C)c2sc(NC(=O)CN3C(=O)CCC3=O)nc12 14.9%
O=C(Nc1ccc2oc(-c3ccncc3)nc2c1)c1ccc([N+](=O)[O-])o1 22.8%
COc1cccc(OCc2cc(C(=O)N3CCC(c4ccncc4)CC3)no2)c1 26.7%
O=C(NNS(=O)(=O)c1ccccc1)c1ccc(F)cc1 -11.4%
CCOC(=O)c1ccc(Oc2cn[nH]c2-c2ccc(O)cc2O)cc1 5.5%
COc1ccc(CNCc2ccc3c(c2)OCO3)c(OC)c1OC -18%
Cc1ccc(S(=O)(=O)N2CCCN(S(=O)(=O)C3CCS(=O)(=O)C3)CC2)cc1 (centres undefined) -14.1%
NC(=O)C1=C[C@@H](c2csc3ccccc23)C[C@@H](OCCCCO)O1 -3.6%
O=C(Nc1ccc(Br)c(C(F)(F)F)c1)c1ccccc1 7.5%
Cc1occc1C(=O)Nc1ccc2ccccc2c1 -121%
Cn1c(=O)c2c(nc(N3CCN(c4ccc([N+](=O)[O-])cc4)CC3)n2C)n(C)c1=O 0.8%
CCCSc1nsc(NC(=O)Nc2ccc(F)cc2F)n1 43%
COc1ccccc1CN1CC(C(=O)N(C)CCCn2nc(C)cc2C)CCC1=O (centres undefined) -33.8%
O=C(Cn1c(=O)[nH]c2ccccc2c1=O)Nc1cccnc1 -10.3%
CN1CCN(C(=S)c2cn(Cc3ccccc3F)c3ccccc23)CC1 -13.6%
COc1ccc(Br)cc1C1CC(=O)C(C)C(c2cc(Br)ccc2OC)N1 (centres undefined) -12%
C=C(C(=O)O)C1CCC2(C)CCCC(C)(O)C2C1 (centres undefined) -0.6%
O=C1CCC(C(=O)Nc2ccccc2)N1 (centres undefined) -23%
O=C(C1CCC(=O)N(C2CCCC2)C1)N1CCN(c2ccccc2Cl)CC1 (centres undefined) -2.7%
CCCC(O)(CCC)C(=O)NN(C(=O)CCl)c1ccccc1 -30.8%
CC(=O)N1CCc2cc(S(=O)(=O)NCC(=O)NCc3ccc(F)cc3)ccc21 -8%
CC(C)NC(=O)C(=O)NCCN1CCN(C(=O)c2ccc(C(C)(C)C)cc2)CC1 -31.9%
CCCC(=O)NC(C)c1nc2ccccc2n1CC (centres undefined) -18.7%
Cc1cc(C(=O)N2CCN(Cc3ccccc3)CC2)ccc1[N+](=O)[O-] 0.5%
COc1ccc(Cn2c3ccc(OC)cc3c3nc4ccccc4nc32)cc1 -41.1%
Cc1ccc(-c2nc3n(n2)Cc2ccccc2-3)cc1 -27.4%
O=C(NC1=NCCS1)c1cc(-c2cccc(Br)c2)nc2ccccc12 -10.6%
COc1ccc2nccnc2c1[N+](=O)[O-] -0.6%
O=C1N/C(=N/c2ccccn2)SC1Cc1ccccc1 (centres undefined) -21%
CCC(=O)c1ccc(OCC(=O)NC2(C#N)CCCCC2)cc1 -14.9%
COc1cccc(-n2c(SCC#N)nnc2-c2cnccn2)c1 5.2%
COc1ccc(NC(=O)c2ccccc2NS(=O)(=O)c2ccc(C)cc2)c([N+](=O)[O-])c1 58.5%
Cc1cccc(Nc2n[nH]c(C)c2[N+](=O)[O-])c1 -36.2%
Oc1ccc(Nc2nc(-c3ccc(O)cc3)cs2)cc1 -23.2%
O=C(NC(=S)Nc1ccccn1)c1ccccc1 -7.6%
O=S(=O)(N/N=C\c1ccc2c(c1)OCO2)c1ccc(F)cc1 -7.6%
